# Data published in the supplement of paper PMC6555819.
# Test system: VDR:RXRa (NR concentration 270 nM, RXRa partner concentration 90 nM)
# Experiment: PBM binding z-score (relative to random genomic background probes); higher = stronger binding; sequences stand for … in GC…GCGATTGACAGCGTAGAATGAAGG
# Method: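 Protein-binding microarray (Agilent 4x180K custom design, double-stranded 60-nt probes: 5' GC cap, 34-nt variable region, 24-nt constant primer region; full probe sequence given). Purified or IVT nuclear receptor:RXRα heterodimers (3:1 NR:RXRα, mostly 270:90 nM) or homodimers were incubated for 1 h in PBS with 2% milk and no ligand, then detected with Alexa488 antibodies. Fluorescence from o1-orientation probes (~5 replicates averaged) was converted to z-scores against 500 random hg19 background probes. Variable regions are seed direct-repeat (DR0–DR5) sites, all their single-nucleotide variants and half-site ablations.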
row,Sequence,PBM binding z-score
1,CGTCCAAGCTCAAGGTCAGTGAAAGAGACTCGAA,1.18
2,GCTATTAGTTGAAAGGGCAACTGAATGATTCTCG,0.488
3,GGAACGAGGGCATTCGATTTGATAGCATGGCGAT,1.73
4,TCTCGGAGGACACGAAGTTCAGAGCTTTCCAGAG,2.63
5,GATGCAGGGTCAAGGCCAGAGTACGCGTATTGAT,4.21
6,GGAACGAGGGCAAAGTTGATAGCCTCTGTCGACG,0.981
7,CGAACTACGTCAAGGACAGTGAATCTCCGCACGC,-0.475
8,CCTAGCCGGCCAGGGTCACTCAAGCATTTCGCTT,2.37
9,CCTTACGGGTCAAGGATATAGCACGGGTGGTACG,2.65
10,TAGCCTAGGTCATTGGCCCAGTATAGTACGCATC,2.09
11,CCGACTGGGGCAAGGTTACCAAAACGCACAGCCA,0.129
12,ACTAGTTGGTCAGCTGAGGTCACAGACAATTCGG,4.25
13,CCGACTGGGGCACAGGTTACCATACTCAGTACGA,-0.165
14,ATCTCTAGGTAACAATTTCAGTGAAAGAGAGGAC,0.483
15,CCTCGGAGTACAACAGGAGGTCAGAGCTGCCAGA,2.09
16,CCTACTGCGCCATCAGGTCATTGATATCAACGTT,2.07
17,GCTGCTAGGTCAGGTTGGTCCGCTAACGGGTACG,0.681
18,TAACCAAGGTGAGCTGAGGTCGTTGATCCAACTC,4.26
19,ACTAGCAGGCCAAGTTTGAGTCACTCAAACAAAG,-0.614
20,CCTAGCAGGGCAGGGTCACTCAAGCATTTCGCTT,2.88

row,Sequence,PBM binding z-score
1,ATCTCTAGGTAACCGAGTTCAGTGAATGCCGAAC,5.27
2,CCTACTGGGCTATTCAGAGGTCATTGATCATATG,3.57
3,TCTCGGGGGACACGAAAGGTCAGAGCTCGACATC,4.39
4,TCTAGCAGGCCAGAGGGTCGCTCAAGAGGTACGG,-0.181
5,CCTAGTTGGTCAGGAGGTCACAGACCGGATATGA,3.64
6,CCTGTTAGGTCAATGGTCAGCTAAAGCAGCTCGC,1.54
7,CCTACTGGTCCATCAGGTCATTGATATCAACGTT,2.46
8,AGTCAAAGTTCATCTAGGTAACGTAAGATATGCT,4.59
9,CGAACGAGGGCATGACTTGATAGCAAATGCCGAT,0.573
10,CCTACTGGGCCATTAGGTCATTGATATCAACGTT,1.47
11,CCTGCTAGGTCAATGGACAGCTAAAGCAGCTCGC,0.586
12,TCTCGGAGGACACGAATGGTCAGAGCTCGACATC,-0.0797
13,CCAGACAGGTGAGAAGATAACTCAGCCTCGATTA,0.035
14,CCTTACGGATCACGAGGTTATAGCACGACGAGCG,1.05
15,CGAACTAGGTCAAGGACCGTGAATCTCCGCACGC,0.799
16,GATACAGGCTCAGCTAGAGGCCAGAGTATGGAAA,-1.02
17,ACAGACAGGTGCGTGAAGGTAACTCAGCTGGACG,-0.488
18,AGTCAAAGTTCACTATGTAACGTAAGATTCAGCT,3.89
19,TCTTGTAGATCAGCGGGTTAAGAAAGCTGGCCAA,0.539
20,GGTACAGGGTCAGCTAGAGGCCAGAGTATGGAAA,3.29
